One experiment relates to MKL-2. Briefly: qHTS assay to identify novel small-molecules to repurpose for Merkel cell carcinoma treatment (AID 1296009). Further: nearly all actives have a fitted effect of over 60% in size. The following applies: MCC and control cell lines, CellTiter-Glo viability, 72 h; series mostly up to 46 µM. A digest of the protocol: (§1)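 Cells were treated for 72 hr at 37 degree celsius with compounds in 8- or 11-point dose response. Viability was read by CellTiter-Glo luminescence, normalized to no-cell (cytotoxicity) and DMSO controls.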
Background: Quantitative high-throughput screening tests each substance at several concentrations.

The subject of the next experiment is NIH3T3. Described as above. The following applies: MCC and control cell lines, CellTiter-Glo viability, 72 h; series mostly up to 44.8 µM. A digest of the protocol:
as §1
For orientation: Cellular ATP, detected with luciferase, serves as a proxy for viable cell number.

In a further experiment the test system is UISO. Described as above. The following applies: MCC and control cell lines, CellTiter-Glo viability, 72 h; series mostly up to 46 µM. Summed up:
as §1

The next experiment relates to WaGa. Described as above. The following applies: MCC and control cell lines, CellTiter-Glo viability, 72 h; series mostly up to 46 µM. Summed up:
as §1

The subject of a further experiment is C33A. The experiment is described as follows: Primary qHTS to identify gynecologic anti-cancer compounds using libraries of approved drugs and bioactive compounds (AID 1345084). Further: nearly all actives have a fitted effect of over 55% in size. Further: potency means the concentration at half of the fitted maximal effect. The following applies: Gynecologic cancer cell panel viability, ATPlite luminescence, 48 h; series mostly up to 57.5 µM. A digest of the protocol:
(§2)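 Luminescence from the ATPlite ATP-monitoring reagent indicates viable cell number; lower signal means cytotoxicity. Cells received compound 16 h after seeding and were exposed for 48 h across five concentrations.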

For the next experiment, the system named is CASKI. The description is as above. The following applies: Gynecologic cancer cell panel viability, ATPlite luminescence, 48 h; series mostly up to 57.5 µM. A digest of the protocol:
as §2

The subject of another experiment is Es-2. Described as above. The following applies: Gynecologic cancer cell panel viability, ATPlite luminescence, 48 h; series mostly up to 57.5 µM. A digest of the protocol: as §2
A further experiment relates to HeLa. The experiment is described as above. The following applies: Gynecologic cancer cell panel viability, ATPlite luminescence, 48 h; series mostly up to 57.5 µM. A digest of the protocol:
as §2

For a further experiment, the system named is Hek293T. Described as above. The following applies: Gynecologic cancer cell panel viability, ATPlite luminescence, 48 h, control line for the selectivity index; series mostly up to 57.5 µM. Summed up: as §2
The subject of a further experiment is JEG-3. The experiment is described as above. The following applies: Gynecologic cancer cell panel viability, ATPlite luminescence, 48 h; series mostly up to 57.5 µM. A digest of the protocol:
as §2

The next experiment concerns OV90. Described as above. The following applies: Gynecologic cancer cell panel viability, ATPlite luminescence, 48 h; series mostly up to 57.5 µM. Summed up: as §2
In another experiment the test system is PA-1. The description is as above. The following applies: Gynecologic cancer cell panel viability, ATPlite luminescence, 48 h; series mostly up to 57.5 µM. A digest of the protocol:
as §2

Another experiment deals with SKOV3. The description is as above. The following applies: Gynecologic cancer cell panel viability, ATPlite luminescence, 48 h; series mostly up to 57.5 µM. A digest of the protocol: as §2
For a further experiment, the system named is Tov-21-G. The description is as above. The following applies: Gynecologic cancer cell panel viability, ATPlite luminescence, 48 h; series mostly up to 57.5 µM. Summed up:
as §2

In a further experiment the test system is Tov112D. Described as above. The following applies: Gynecologic cancer cell panel viability, ATPlite luminescence, 48 h; series mostly up to 57.5 µM. Summed up:
as §2

Experiment [1] in a line: Drug repurposing screens with cells derived from glioblastoma tumor samples (AID 1345199). Further: nearly all actives have a fitted effect of over 40% in size. Further: potency means the concentration at half of the fitted maximal effect. The following applies: GBM patient neurospheres viability, ATP luminescence, 48 h. A digest of the protocol:
(§3)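 Four patient lines of CD133+ GBM neurospheres were screened at several concentrations; hits were retested in those lines plus three slower-growing GBM lines, using 48-hour treatment and ATP-based viability.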

Another experiment has as its system CAOV3. Briefly: Primary qHTS to identify gynecologic anti-cancer compounds using libraries of approved drugs and bioactive compounds (AID 1345084). Further: nearly all actives have a fitted effect of over 55% in size. Further: potency means the concentration at half of the fitted maximal effect. The following applies: Gynecologic cancer cell panel viability, ATPlite luminescence, 48 h; series mostly up to 57.5 µM. Summed up: as §2
For another experiment, the system named is astro. Briefly: Drug repurposing screens with cells derived from glioblastoma tumor samples (AID 1345199). Further: nearly all actives have a fitted effect of over 40% in size. Further: potency means the concentration at half of the fitted maximal effect. The following applies: viability, ATP luminescence, 48 h; series mostly up to 45.9 µM. A digest of the protocol: as §3
[2] abbreviates: at 45.9 µM (top of the series), tumour line D.
The mark [3] stands for this setting: at 46.1 µM (top of the series), tumour line C.
Setting [4] is: at 45.9 µM (top of the series), tumour line B.

Results filed as inconclusive are left out. More than one record can exist for a structure, and the calls need not agree. A number with no mark means an inactive call. The source made the active and inactive calls. The call rests on the fitted dose curve; in most records, active means well fitted curve in the direction sought with a large enough effect; inconclusive means small, poorly fitted or top-dose-only effect, or another doubt; inactive means no such curve, though single readings can be large; an effect the other way counts as inactive or inconclusive.
On the % scale 0 is the no-effect control and ±100 the full control effect.

On to `O=C(c1ccc(F)cc1)C1CCN(CCn2c(=O)[nH]c3ccccc3c2=O)CC1`, for which the Potency entry in the experiment on MKL-2, in the experiment with UISO, with WaGa, in the experiment with C33A, in the experiment on CASKI and in the experiment with Es-2 was “inactive” in each case. Further, the Potency result in the experiment on HeLa, in the experiment with Hek293T, with JEG-3, in the experiment with OV90, in the experiment on PA-1 and with SKOV3 was “inactive” each time. For the same compound, the Potency entry with Tov-21-G and in the experiment with Tov112D was “inactive” each time. The compound was classed as inactive in the experiment with NIH3T3. The activity, negative = cell killing is -39.8% in experiment [1] (setting [2]) and 7.2% in experiment [1] (setting [3]). Also, the Potency in experiment [1] (tumour line A) was 3.98 µM (active).

With `Cc1cc(C(C)(C)C)c(O)c(C)c1CC1=NCCN1`, the Potency entry with MKL-2, in the experiment on UISO, with WaGa, in the experiment on C33A, with CAOV3 and with CASKI was “inactive” throughout. Moreover, the Potency result with Es-2, in the experiment with HeLa, in the experiment on Hek293T, in the experiment on JEG-3, with OV90 and in the experiment with PA-1 was “inactive” in each case. Also, the Potency result with SKOV3, in the experiment with Tov-21-G, in the experiment on Tov112D and in the experiment on astro was “inactive” in each case. Also, in the experiment on NIH3T3, the call was inactive. The results for the activity, negative = cell killing in experiment [1] (setting [4]), in [1] (setting [2]) and in [1] (setting [3]) were -18.7%, -26.9% and 5.76%, respectively.

Take `Nc1nnc(-c2cccc(Cl)c2Cl)c(N)n1`: the Potency entry with MKL-2, in the experiment on UISO, in the experiment with WaGa, in the experiment with C33A, with CASKI and with Es-2 was “inactive” in each case. Further, the Potency result in the experiment with HeLa, in the experiment on Hek293T, with JEG-3, with OV90, with PA-1 and in the experiment on SKOV3 was “inactive” in each case. Further, the Potency result in the experiment with Tov-21-G, with Tov112D and with astro was “inactive” throughout. Further, the result with NIH3T3 was inactive. Besides, the activity, negative = cell killing is -10.9% in [1] (setting [4]); -13.4% in experiment [1] (setting [2]); -13.9% in experiment [1] (at 46 µM (top of the series), tumour line A); -25.4% in experiment [1] (setting [3]).

With `CCN1CCCC1CNC(=O)c1cc(S(=O)(=O)CC)c(N)cc1OC` (stereo not drawn), the Potency result with MKL-2, in the experiment with UISO, in the experiment with WaGa, in the experiment on C33A, in the experiment with CAOV3 and with CASKI was “inactive” each time. For the same compound, the Potency entry with Es-2, in the experiment on HeLa, in the experiment with Hek293T, in the experiment on JEG-3, in the experiment with OV90 and with PA-1 was “inactive” throughout. Further, the Potency result in the experiment with Tov-21-G and in the experiment with Tov112D was “inactive” each time. The compound was classed as inactive with NIH3T3. Also, the results for the activity, negative = cell killing in [1] (setting [4]), in experiment [1] (setting [2]) and in experiment [1] (setting [3]) were 6.58%, -2.77% and -4.87%, respectively.

Take `COc1cc2nc(N3CCN(C(=O)C4COc5ccccc5O4)CC3)nc(N)c2cc1OC` (stereo not drawn): the Potency entry with MKL-2, in the experiment with UISO, in the experiment on WaGa, with C33A, in the experiment with CASKI and in the experiment with Es-2 was “inactive” each time. In addition, the Potency entry with HeLa, with Hek293T, with JEG-3, with PA-1, in the experiment on Tov-21-G and in the experiment with Tov112D was “inactive” each time. For the same compound, the Potency result with astro was “inactive”. For the same compound, in the experiment with NIH3T3, the compound was classed as inactive. For the same compound, the activity, negative = cell killing was -16.3% in experiment [1] (setting [4]), -29.3% in experiment [1] (setting [2]) and -17.1% in [1] (setting [3]). Further, the Potency in experiment [1] (tumour line A) is 11.2 µM (active).

Take `COc1ccc(CCN(C)CCCC(C#N)(c2ccc(OC)c(OC)c2)C(C)C)cc1OC` (stereo not drawn): the Potency in [1] (tumour line B) was 35.5 µM (active).

On to `O=C1Cc2cc(CCN3CCN(c4nsc5ccccc45)CC3)c(Cl)cc2N1`, for which the results for the Potency in experiment [1] (tumour line B) and in experiment [1] (tumour line D) were 17.8 µM (active) and 12.6 µM (active), respectively.

Turning to `COc1cc2c(c(OC)c1OC)-c1ccc(OC)c(=O)cc1[C@@H](NC(C)=O)CC2`, the Potency entry with MKL-2, in the experiment on UISO and with WaGa was “inactive” each time. In addition, the Potency in the experiment on OV90 is 0.282 µM (active).

Consider `CN1CCN2c3ccccc3Cc3ccccc3C2C1` (stereo not drawn), for which the Potency result with Es-2, in the experiment with HeLa and in the experiment on JEG-3 was “inactive” each time. For the same compound, the activity, negative = cell killing in experiment [1] (setting [3]) is -2.24%. Moreover, the Potency is 11.2 µM (active) in experiment [1] (tumour line A), 20 µM (active) in [1] (tumour line D) and 20 µM (active) in the experiment with astro.

These data come from PubChem BioAssay (NCATS).
